In the library only some 7.6% were active in any assay of this set; here they are far more common.
Cy5 interf NS3h = Cy5 fluorescence quenchers or enhancers, artefact control for HCV NS3 helicase inhibitor project, biochemical, ChemBridge library, Cy5 readout; Cy5-dT15 DNA with NS3h, fluorescence interference; actives lie on both sides; signal over control mean, under 1 quenches; fluorescence interference ratio at 100 µM; hit rate 6% among 16,000;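 active means compound fluorescence over control fluorescence at most 0.8, a quencher, or at least a set upper limit, an enhancer; inactive means ratio between 0.8 and the set upper limit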
NS3h inh CB = HCV NS3 helicase inhibitors, primary screen, biochemical, fluorescence polarization, ChemBridge library. NS3h Cy5-dT15 DNA binding. inhibition, % at 100 µM. hit rate 1.6% among 16,000;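 active means inhibition above the average over every tested compound plus 3 SD, cut at about 40% in these data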
An asterisk follows results filed as active.

SMILES	Cy5 interf NS3h	NS3h inh CB
COc1cc(/C=N\NC(=O)CCc2cc(C(C)(C)C)c(O)c(C(C)(C)C)c2)cc(Br)c1O	0.994	8.8
CCN(C(=O)c1cc(OC)c(OC)cc1[N+](=O)[O-])c1ccccc1	0.94	1.5
CCOc1cc(C(=O)NC(c2ccccc2)c2ccccc2)cc(OCC)c1OCC	1.03	0.9
Cc1cc(=O)n2c([nH]c3ccccc32)c1C(=O)O	0.786*	30.0
CCOC(=O)C1=C(O)/C(=C/c2ccc(OC)c(OC)c2)SC1=Nc1ccc([N+](=O)[O-])cc1	0.986	-37.3
CN(C)c1ccc(C(=O)N2CCN(c3cccc(Cl)c3)CC2)cc1	0.924	-10.6
Nc1nnc(CCS(=O)(=O)c2ccc3ccccc3c2)s1	0.944	2.2
Cc1sc(NC(=O)c2ccc(F)cc2)c(C(=O)O)c1C	0.698*	14.1
COc1ccc(C(O)(CNCc2ccccc2)c2ccc(Br)cc2)cc1 (stereo not drawn)	0.73*	16.1
CCC1=NN(C(=O)c2ccncc2)C(O)(c2ccc(Br)cc2)C1 (stereo not drawn)	0.986	-3.5
COCCNC(=O)c1ccc(CN(c2ccccc2)S(C)(=O)=O)cc1	0.722*	17.7
C=CCc1cccc2cc(C(=O)NCCc3ccccc3)c(=O)oc12	0.908	18.2
CC(=O)NC(c1ccccc1)C1C(=O)N(c2ccccc2)N=C1C (stereo not drawn)	0.971	3.2
CC(CCC(=O)Nc1nc2ccccc2s1)CC(=O)Nc1nc2ccccc2s1 (stereo not drawn)	0.979	7.0
Cc1ccc(C(=O)Oc2ccc(/C=c3/sc4nc5ccccc5n4c3=O)cc2)cc1	1.08	-8.2
CCOc1ccc(/C=C2\N=C(c3ccccc3F)OC2=O)cc1	1.01	52.6*
CCc1ccc(/C=C2\C(=O)NN(c3ccccc3)C2=O)cc1	1.03	22.0
CC(=O)c1ccc(Oc2ccc([N+](=O)[O-])cc2)cc1	0.638*	9.6
O=C(COc1ccccc1)N/N=C\c1ccccc1Cl	1.07	22.8
COc1ccccc1CNC(=O)c1ccc(OC)c([N+](=O)[O-])c1	0.847	-7.5
COc1ccc(Cl)cc1NC(=O)c1nn2c(c1Cl)NC(c1cccs1)CC2C(F)(F)F (stereo not drawn)	1.06	4.6
N#Cc1ccccc1OCC(=O)N/N=C\C=C\c1ccc([N+](=O)[O-])cc1	0.575*	25.6
COc1ccc(Cl)cc1C(=O)Nc1cccc(C)n1	1	2.3
O=C(Nc1ccccc1Cl)C1CN(S(=O)(=O)c2ccccc2)CCN1S(=O)(=O)c1ccccc1 (stereo not drawn)	1.36*	11.0
O=C(COc1ccccc1)Nc1ccc([N+](=O)[O-])cc1	1.09	4.7
SMILES	Cy5 interf NS3h	NS3h inh CB
O=c1oc2c(F)c(F)c(F)c(F)c2c2[nH]ncc12	1.01	-12.6
CC1=NC(c2ccccc2)(c2ccccc2)c2ccccc2O1	0.929	7.8
CC1CC(Nc2ccccc2)c2ccccc2N1C(=O)COc1ccc(Cl)cc1 (stereo not drawn)	1.04	9.1
N#C/C(=C\c1ccc(-c2ccc(Cl)cc2)o1)C(=O)Nc1cccc2ncccc12	0.547*	-41.5
CCOC(=O)C(CNC(=O)c1ccccc1)(Oc1ccc(Cl)cc1)C(=O)OCC	0.96	5.6
O=C(NCc1ccccc1)c1nn2c(c1Br)NC(c1cccs1)CC2C(F)(F)F (stereo not drawn)	0.991	9.7
CCCCNC(=O)C(=O)NCCCO	0.988	4.1
CCC(=O)Nc1c(-c2ccccc2)nc2ccc(C)cn12	0.918	7.6
CCCCCCCCn1c(C)cc(=O)[nH]c1=O	0.93	9.1
Cc1ccc(C(=O)Nc2c(C(=O)Nc3ccccc3)cnn2-c2ccccc2)cc1	0.927	12.0
O=C(Nc1cccc(Cl)c1)Nc1nnc(-c2ccc(Cl)cc2Cl)s1	0.747*	16.8
O=C(Nc1ccccc1C(F)(F)F)c1cnn2c(C(F)(F)F)cc(-c3ccccc3)nc12	1.06	11.9
O=C(Nc1cccc(Br)c1)c1cc([N+](=O)[O-])ccc1Cl	1.02	6.7
Cc1ccc(CN2CCN(/N=C\c3ccc(C(=O)O)cc3)CC2)cc1	0.991	-4.2
CCc1c(C)nc(N)nc1N1CCCC1	0.999	1.3
COC(=O)c1c(NC(=O)Nc2ccc(Cl)c(Cl)c2)sc2c1CCC2	1.2*	-7.3
O=C1c2ccccc2C(=O)N1CCc1nc2ccccc2c(=O)n1-c1nccs1	0.59*	16.1
Cc1ccccc1NC1(c2ccccc2Cl)C(=O)c2ccccc2C1=O	0.744*	8.7
COc1cccc(/C=C(\C#N)C(=O)Nc2ccc(F)cc2)c1	0.994	16.4
O=C(NCc1ccccc1)c1ccccc1Cl	0.787*	6.8
CCOC(=O)C1=C(C)N=c2s/c(=C\c3ccc(N(C)C)o3)c(=O)n2C1c1ccc(OCC)cc1 (stereo not drawn)	0.799*	0.7
C=CCNC(=O)CN(c1cc(Cl)cc(Cl)c1)S(C)(=O)=O	1.22*	5.3
O=C(Nc1ccc2ccccc2c1)c1ccc(-c2cccc(Cl)c2)o1	0.942	5.2
CCc1ccc(NC(=O)c2ccc(Cl)cc2Cl)cc1	1.09	20.9
COc1cc(C=C2C(=O)N(C)C(=O)N(C)C2=O)cc(Br)c1OCc1ccccc1	0.975	32.4
SMILES	Cy5 interf NS3h	NS3h inh CB
CCCCOc1ccc(C(=O)O/N=C(\c2ccncc2)c2ccc([N+](=O)[O-])cc2)cc1	0.747*	10.5
Cc1ccc2nc(SCC(=O)Nc3ccc(/C=C/c4ccccc4)cc3)[nH]c2c1	1.13	5.9
Cc1ccc(OCCOCCOc2ccc(/C=c3\sc4nc5ccccc5n4c3=O)cc2)cc1	1.25*	9.1
O=C(Nc1ccc(-c2nc3ncccc3o2)cc1)c1ccc(-c2cccc(Cl)c2)o1	1.21*	-44.1
CNC(=O)C(C)NC(=O)C12CC3CC(CC(C3)C1)C2 (stereo not drawn)	1.1	0.3
CCCNC(=O)c1cc2nc(-c3ccc(OC)cc3)cc(C(F)(F)F)n2n1	0.914	12.2
NC(=O)c1nn2c(c1Cl)NC(c1cccs1)CC2C(F)(F)F (stereo not drawn)	0.671*	0.3
COc1ccc2c(c1)CC/C(=C\c1cccc(F)c1)C2=O	0.978	0.4
CCN(CP(=O)(O)CN1CCOCC1)C(C)=O	0.979	2.3
COc1cccc(N2C(=O)CSC2=S)c1	0.964	9.6
CCc1ccc(N2C(=O)NC(=O)/C(=C\c3cc(Cl)c(OCC(=O)O)c(Cl)c3)C2=O)cc1	0.951	1.7
COc1ccc(Br)cc1/C=C/C(=O)Nc1ccc(O)c(-c2nc3ccccc3o2)c1	1.08	2.2
CCOc1ccccc1NC(=O)c1ccc(OC)cc1	1.25*	8.2
CN(C)c1ccc(NC(=O)c2ccccc2Cl)cc1	1.08	10.0
COC(=O)c1cc2nc(-c3ccc(OC)cc3)cc(C(F)(F)F)n2n1	1.02	0.8
CCOc1c(Br)cc(/C=C(\C#N)c2nn(CCO)c(N)c2C#N)cc1OC	0.792*	-24.7
COc1ccccc1NC(=O)c1c(O)c2ccccc2[nH]c1=O	1.12	8.9
CCN(CC)c1ccc(C(=O)Nc2nccs2)cc1	0.976	12.7
COCCNC(=O)c1ccc(Cl)c([N+](=O)[O-])c1	1.07	4.4
Cn1c(=O)oc2cc(Cl)c(C(=O)O)cc21	1.02	-8.5
COCCN1C(=O)/C(=C\c2ccc(-c3cccc([N+](=O)[O-])c3)o2)SC1=S	1.08	4.8
O=C1OC(c2sc3ccccc3c2Cl)=N/C1=C/c1ccc(F)cc1	1.09	1.9
